Results reported in PubChem BioAssay AID488846 (National Center for Advancing Translational Sciences (NCATS), 2010).
Activity calls are given as the source filed them. The call rests on the fitted dose curve; in most records, active means well fitted curve in the direction sought with a large enough effect; inactive means no such curve, though single readings can be large or run the other way.

molecular target: Alpha-galactosidase A (Homo sapiens) (UniProt P06280); assay: qHTS Assay for Inhibitors and Activators of N370S glucocerebrosidase as a Potential Chaperone Treatment of Gaucher Disease: Alpha-Galactosidase Counterscreen for Probe SAR; conditions: purified human alpha-galactosidase, 4-MU-alpha-Gal fluorescence
Description: NIH Chemical Genomics Center [NCGC] NIH Molecular Libraries Probe Production Centers Network [MLPCN] MLPCN Grant: MH086442-01 Assay Submitter (PI): Wei Zheng Glucocerebrosidase (GC) catalyzes the hydrolysis of beta-glucocerebroside to glucose and ceramide in lysosomes. Mutations in the glucocerebrosidase gene result in Gaucher disease, an autosomal recessive lysosomal storage disorder. Many of the mutations encountered in patients with Gaucher disease are missense alterations that may cause misfolding, decreased stability and/or mistrafficking of this lysosomal protein. […] These inhibitors include iminosugar analogs and three non-iminosugar inhibitors identified from a previous HTS of 62,000 compounds with the wild type recombinant enzyme. However, the enhancement of enzyme activity by the chaperone action of an enzyme inhibitor must be balanced against the direct inhibition of the enzyme. An enzyme activator could also function as a chaperone by binding to the enzyme and helping to correct its misfolding and mistrafficking. While activators for GC have not yet been identified, they may have better therapeutic potential than inhibitors. Therefore the discovery and development of chemical activators may provide a new strategy for the chaperone therapy. To characterize compound selectivity, selected hits from the primary screen were screened against purified alpha-galactosidase, a related sugar hydrolase. Alpha-galactosidase is a homodimeric glycoprotein that hydrolyzes the terminal alpha-galactosyl moieties from glycolipids and glycoproteins.
NCGC Assay Protocol Summary: This is a fluorogenic enzyme assay with 4-Methylumbelliferyl alpha-D-galactopyranoside as the substrate and human […] as the enzyme preparation. Upon the hydrolysis of this fluorogenic substrate, the resulting product, […]. 4-Methyllumbelliferone, can be excited at 365 nm and emits at 440 nm. This fluorescence which can be detected by a standard fluorescence plate reader. Data were normalized to the controls for basal activity (without enzyme) and 100% activity (with enzyme). In the AC50 values were determined from concentration-response data modeled with the standard Hill equation. Assay buffer: 50 mM citric acid (titrated with potassium phosphate to pH 4.5), 0.005% Tween-20, pH 4.5. (pH 4.5 is an optimal condition for this enzyme assay) 1536-well assay protocol for the human alpha-galactosidase: (1) Add 2 ul/well of enzyme (12 nM final) (2) Add 23 nL compounds in DMSO solution. The final titration was 0.7 nM to 77 uM. (3) Add 1 ul of substrate ([…]) (4) Incubate at room temperature for 20 min. (5) Add 2 ul stop solution (1M NaOH and 1M Glycine mixture, pH 10) (6) Detect the assay plate in a ViewLux plate reader (PerkinElmer) with Ex=365 nm and Em=440nm.

Alpha-galactosidase A (Homo sapiens), sequence (P06280 whole entry, looked up): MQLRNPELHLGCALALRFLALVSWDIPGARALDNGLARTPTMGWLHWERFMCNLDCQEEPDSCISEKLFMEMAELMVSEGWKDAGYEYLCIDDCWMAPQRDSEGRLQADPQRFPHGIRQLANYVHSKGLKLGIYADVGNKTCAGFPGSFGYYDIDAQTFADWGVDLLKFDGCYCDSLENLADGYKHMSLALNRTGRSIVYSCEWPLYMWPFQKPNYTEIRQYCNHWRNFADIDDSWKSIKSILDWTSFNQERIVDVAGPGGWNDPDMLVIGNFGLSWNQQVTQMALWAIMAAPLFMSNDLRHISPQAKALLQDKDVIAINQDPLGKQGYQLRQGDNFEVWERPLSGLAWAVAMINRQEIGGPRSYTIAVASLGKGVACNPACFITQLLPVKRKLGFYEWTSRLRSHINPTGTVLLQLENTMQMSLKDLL

SMILES	max response
C#Cc1ccc(NC(=O)c2cnn3c(C)cc(C)nc23)cc1	-7.39% (inactive)
C=C1C=C(C(F)F)n2ncc(C(=O)Nc3ccc(C(C)CC)cc3)c2N1 (stereo unspecified)	-7.63% (inactive)
O=C(Nc1ccccc1Sc1ccccc1)c1cnn2c1NC(=C1CC1)C=C2C(F)F	-8.53% (inactive)
O=C(NC1CCCCC1)c1cnn2c1NC(=C1CC1)C=C2C(F)F	-4.62% (inactive)
O=C(Nc1ccc2c(c1)CCC2)c1cnn2c1NC(=C1CC1)C=C2C(F)F	-2.77% (inactive)
O=C(Nc1ccccc1Sc1ccccc1)c1cnn2c1NC(=C1CC1)C=C2C(F)(F)F	-8.17% (inactive)
